Assays:
Test in all cases: PBM; 200 nM protein, PBS
Conditions in all cases: dsDNA, one strand shown
ALX3 [1] = biological target: ALX3 (Homo sapiens, UniProt O95076 139-225)
MSX2 [2] = biological target: MSX2 (Homo sapiens, UniProt P35548 130-214)
MSX2 [3] = biological target: MSX2 (Homo sapiens, UniProt P35548 130-214, F161Y)
PROP1 [4] = biological target: PROP1 (Homo sapiens, UniProt O75360 56-141)
PROP1 [5] = biological target: PROP1 (Homo sapiens, UniProt O75360 56-141, R99H)
PROP1 [6] = biological target: PROP1 (Homo sapiens, UniProt O75360 56-141, F88S)
Chain of PROP1 (Homo sapiens, UniProt O75360 56-141, F88S) (O75360 56-141 F88S): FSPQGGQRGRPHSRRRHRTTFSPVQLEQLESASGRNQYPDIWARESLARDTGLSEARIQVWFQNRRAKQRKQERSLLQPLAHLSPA

NKX2-4 = biological target: T1, NKX2-4 (Homo sapiens, UniProt Q9H2Z4 175-261, R246Q)
T1 sequence: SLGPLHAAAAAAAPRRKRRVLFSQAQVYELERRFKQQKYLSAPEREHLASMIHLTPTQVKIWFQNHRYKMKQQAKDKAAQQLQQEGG

VAX1 [7] = biological target: VAX1 (Homo sapiens, UniProt Q5SQQ9 86-172)
Chain of VAX1 (Homo sapiens, UniProt Q5SQQ9 86-172) (Q5SQQ9 86-172): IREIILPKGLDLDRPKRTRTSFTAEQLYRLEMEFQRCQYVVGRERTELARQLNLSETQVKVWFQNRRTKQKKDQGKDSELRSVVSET

VAX1 [8] = biological target: VAX1 (Homo sapiens, UniProt Q5SQQ9 86-172, T142I)
Chain of VAX1 (Homo sapiens, UniProt Q5SQQ9 86-172, T142I) (Q5SQQ9 86-172 T142I): as the sequence (Q5SQQ9 86-172) above, with T57I counted along it

VAX1 [9] = biological target: VAX1 (Homo sapiens, UniProt Q5SQQ9 86-172, K157R)
Chain of VAX1 (Homo sapiens, UniProt Q5SQQ9 86-172, K157R) (Q5SQQ9 86-172 K157R): as the sequence (Q5SQQ9 86-172) above, with K72R counted along it

ALX3 [10] = biological target: ALX3 (Homo sapiens, UniProt O95076 139-225, N203S)
Chain of ALX3 (Homo sapiens, UniProt O95076 139-225, N203S) (O95076 139-225 N203S): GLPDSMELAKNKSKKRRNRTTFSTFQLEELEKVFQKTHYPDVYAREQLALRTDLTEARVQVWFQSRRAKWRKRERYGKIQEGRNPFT

PAX4 = biological target: T2, PAX4 (Homo sapiens, UniProt O43316 9-242, F177Y)
T2 sequence: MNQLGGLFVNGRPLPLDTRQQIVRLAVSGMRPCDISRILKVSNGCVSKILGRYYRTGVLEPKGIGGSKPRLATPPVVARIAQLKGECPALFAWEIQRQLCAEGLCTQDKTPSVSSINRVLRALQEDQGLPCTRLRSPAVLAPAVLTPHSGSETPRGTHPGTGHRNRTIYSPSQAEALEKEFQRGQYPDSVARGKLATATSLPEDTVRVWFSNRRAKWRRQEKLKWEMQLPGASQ

Chain of PROP1 (Homo sapiens, UniProt O75360 56-141, R99H) (O75360 56-141 R99H): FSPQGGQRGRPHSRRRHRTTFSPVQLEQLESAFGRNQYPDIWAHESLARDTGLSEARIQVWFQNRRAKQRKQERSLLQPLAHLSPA
Chain of MSX2 (Homo sapiens, UniProt P35548 130-214) (P35548 130-214): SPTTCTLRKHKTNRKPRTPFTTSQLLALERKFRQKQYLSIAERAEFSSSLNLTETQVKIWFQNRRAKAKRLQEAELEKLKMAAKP
Chain of ALX3 (Homo sapiens, UniProt O95076 139-225) (O95076 139-225): as the sequence (O95076 139-225 N203S) above, with S65N counted along it
Chain of MSX2 (Homo sapiens, UniProt P35548 130-214, F161Y) (P35548 130-214 F161Y): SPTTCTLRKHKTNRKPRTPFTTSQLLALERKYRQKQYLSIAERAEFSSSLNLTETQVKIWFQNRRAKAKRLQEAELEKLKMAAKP
Chain of PROP1 (Homo sapiens, UniProt O75360 56-141) (O75360 56-141): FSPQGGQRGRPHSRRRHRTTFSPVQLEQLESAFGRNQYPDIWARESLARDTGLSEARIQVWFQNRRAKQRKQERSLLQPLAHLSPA

TCCTTAGA
binding signal (ALX3 [1]): 8.33 upbm affinity estimate (log intensity, higher = more binding, comparable within an allelic series)

AAACGATG
binding signal (MSX2 [2]): 10.6 upbm affinity estimate (log intensity, higher = more binding, comparable within an allelic series)

ATCAATCC
binding signal (MSX2 [2]): 11.1 upbm affinity estimate (log intensity, higher = more binding, comparable within an allelic series) | binding signal (MSX2 [3]): 11.1 upbm affinity estimate (log intensity, higher = more binding, comparable within an allelic series)

GTCATCTA
binding signal (MSX2 [2]): 10.5 upbm affinity estimate (log intensity, higher = more binding, comparable within an allelic series) | binding signal (MSX2 [3]): 10.4 upbm affinity estimate (log intensity, higher = more binding, comparable within an allelic series)

ATTTGTCC
binding signal (MSX2 [2]): 11.1 upbm affinity estimate (log intensity, higher = more binding, comparable within an allelic series) | binding signal (MSX2 [3]): 11 upbm affinity estimate (log intensity, higher = more binding, comparable within an allelic series)

ACCGATAA
binding signal (MSX2 [2]): 11.2 upbm affinity estimate (log intensity, higher = more binding, comparable within an allelic series) | binding signal (MSX2 [3]): 11.1 upbm affinity estimate (log intensity, higher = more binding, comparable within an allelic series)

GAATAAAA
binding signal (MSX2 [2]): 11 upbm affinity estimate (log intensity, higher = more binding, comparable within an allelic series) | binding signal (MSX2 [3]): 10.9 upbm affinity estimate (log intensity, higher = more binding, comparable within an allelic series)

AACTAAAT
binding signal (PROP1 [4]): 9.34 upbm affinity estimate (log intensity, higher = more binding, comparable within an allelic series) | binding signal (PROP1 [5]): 8.6 upbm affinity estimate (log intensity, higher = more binding, comparable within an allelic series) | binding signal (PROP1 [6]): 7.5 upbm affinity estimate (log intensity, higher = more binding, comparable within an allelic series)

GCATTACA
binding signal (PROP1 [4]): 8.11 upbm affinity estimate (log intensity, higher = more binding, comparable within an allelic series) | binding signal (PROP1 [5]): 7.66 upbm affinity estimate (log intensity, higher = more binding, comparable within an allelic series)

AGACCGTC
binding signal (PROP1 [4]): 6.82 upbm affinity estimate (log intensity, higher = more binding, comparable within an allelic series) | binding signal (PROP1 [5]): 6.83 upbm affinity estimate (log intensity, higher = more binding, comparable within an allelic series) | binding signal (PROP1 [6]): 6.81 upbm affinity estimate (log intensity, higher = more binding, comparable within an allelic series)

AGTTAGAG
binding signal (PROP1 [4]): 7.87 upbm affinity estimate (log intensity, higher = more binding, comparable within an allelic series)

AAGAATAT
binding signal (PROP1 [4]): 8.06 upbm affinity estimate (log intensity, higher = more binding, comparable within an allelic series)

ATAGAAAA
binding signal (ALX3 [1]): 8.94 upbm affinity estimate (log intensity, higher = more binding, comparable within an allelic series)

ACTCTTGA
binding signal (NKX2-4): 12.9 upbm affinity estimate (log intensity, higher = more binding, comparable within an allelic series)

AATAGTCC
binding signal (PROP1 [4]): 8.13 upbm affinity estimate (log intensity, higher = more binding, comparable within an allelic series)

TTACTCAA
binding signal (PROP1 [4]): 8.57 upbm affinity estimate (log intensity, higher = more binding, comparable within an allelic series) | binding signal (PROP1 [5]): 7.91 upbm affinity estimate (log intensity, higher = more binding, comparable within an allelic series) | binding signal (VAX1 [7]): 9.78 upbm affinity estimate (log intensity, higher = more binding, comparable within an allelic series) | binding signal (PROP1 [6]): 7.39 upbm affinity estimate (log intensity, higher = more binding, comparable within an allelic series) | binding signal (VAX1 [8]): 9.49 upbm affinity estimate (log intensity, higher = more binding, comparable within an allelic series) | binding signal (VAX1 [9]): 9.35 upbm affinity estimate (log intensity, higher = more binding, comparable within an allelic series)

AACAATCC
binding signal (PROP1 [4]): 7.92 upbm affinity estimate (log intensity, higher = more binding, comparable within an allelic series)

AAAAATAA
binding signal (ALX3 [1]): 9.76 upbm affinity estimate (log intensity, higher = more binding, comparable within an allelic series)

AAAATGGG
binding signal (PROP1 [4]): 7.94 upbm affinity estimate (log intensity, higher = more binding, comparable within an allelic series)

ATCAAGTA
binding signal (NKX2-4): 12.9 upbm affinity estimate (log intensity, higher = more binding, comparable within an allelic series)

GATATGGA
binding signal (ALX3 [1]): 9.24 upbm affinity estimate (log intensity, higher = more binding, comparable within an allelic series)

CCGCACCC
binding signal (PROP1 [4]): 6.68 upbm affinity estimate (log intensity, higher = more binding, comparable within an allelic series) | binding signal (PROP1 [5]): 6.9 upbm affinity estimate (log intensity, higher = more binding, comparable within an allelic series) | binding signal (PROP1 [6]): 6.69 upbm affinity estimate (log intensity, higher = more binding, comparable within an allelic series)

TGTAGTAA
binding signal (PROP1 [4]): 8.45 upbm affinity estimate (log intensity, higher = more binding, comparable within an allelic series) | binding signal (PROP1 [5]): 8 upbm affinity estimate (log intensity, higher = more binding, comparable within an allelic series)

AGGGCCGC
binding signal (PROP1 [4]): 6.72 upbm affinity estimate (log intensity, higher = more binding, comparable within an allelic series) | binding signal (PROP1 [5]): 6.82 upbm affinity estimate (log intensity, higher = more binding, comparable within an allelic series) | binding signal (PROP1 [6]): 6.5 upbm affinity estimate (log intensity, higher = more binding, comparable within an allelic series)

GGTTGTTA
binding signal (ALX3 [1]): 9.57 upbm affinity estimate (log intensity, higher = more binding, comparable within an allelic series) | binding signal (ALX3 [10]): 8.28 upbm affinity estimate (log intensity, higher = more binding, comparable within an allelic series)

AAATACAT
binding signal (PROP1 [4]): 8.5 upbm affinity estimate (log intensity, higher = more binding, comparable within an allelic series) | binding signal (PROP1 [5]): 7.91 upbm affinity estimate (log intensity, higher = more binding, comparable within an allelic series)

CATATTGA
binding signal (ALX3 [1]): 9.37 upbm affinity estimate (log intensity, higher = more binding, comparable within an allelic series)

ACACTCGA
binding signal (NKX2-4): 12.9 upbm affinity estimate (log intensity, higher = more binding, comparable within an allelic series)

ATTGTGAG
binding signal (PROP1 [4]): 8.01 upbm affinity estimate (log intensity, higher = more binding, comparable within an allelic series)

ATTATGTG
binding signal (PAX4): 10.9 upbm affinity estimate (log intensity, higher = more binding, comparable within an allelic series)

ATAATTCG
binding signal (PAX4): 11 upbm affinity estimate (log intensity, higher = more binding, comparable within an allelic series)

CTTATAAC
binding signal (ALX3 [1]): 9.51 upbm affinity estimate (log intensity, higher = more binding, comparable within an allelic series)

AATACTAC
binding signal (PROP1 [4]): 7.84 upbm affinity estimate (log intensity, higher = more binding, comparable within an allelic series)

CCAAACAA
binding signal (ALX3 [1]): 8.78 upbm affinity estimate (log intensity, higher = more binding, comparable within an allelic series)

ACTATTAT
binding signal (ALX3 [1]): 10.4 upbm affinity estimate (log intensity, higher = more binding, comparable within an allelic series)

CCCGACAC
binding signal (PROP1 [4]): 6.59 upbm affinity estimate (log intensity, higher = more binding, comparable within an allelic series) | binding signal (PROP1 [5]): 6.79 upbm affinity estimate (log intensity, higher = more binding, comparable within an allelic series) | binding signal (VAX1 [7]): 6.71 upbm affinity estimate (log intensity, higher = more binding, comparable within an allelic series) | binding signal (PROP1 [6]): 6.7 upbm affinity estimate (log intensity, higher = more binding, comparable within an allelic series) | binding signal (VAX1 [8]): 6.92 upbm affinity estimate (log intensity, higher = more binding, comparable within an allelic series) | binding signal (VAX1 [9]): 6.92 upbm affinity estimate (log intensity, higher = more binding, comparable within an allelic series)
